About 83,000 compounds went through this panel and 20% of them were active in at least one assay; those are over-represented in the sample as a whole.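 Single-concentration screen, 48 h exposure, 96-well plates. Endpoint: percent growth. Below 10 = active.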 Activity calls are given as the source filed them.
Assays:
Assay in all cases: NCI-60 one-dose screen, 48 h (100 = growth as untreated, 0 = no growth, -100 = all killed)
Conditions in all cases: 10 µM
NCI-H23 lung = tested on: NCI-H23 lung
NCI-H226 lung = tested on: NCI-H226 lung
NCI-H322M lung = tested on: NCI-H322M lung
HOP-62 NSCLC = tested on: HOP-62 NSCLC
NCI-H460 lung = tested on: NCI-H460 lung
NCI-H522 lung = tested on: NCI-H522 lung
A549/ATCC NSCLC = tested on: A549/ATCC NSCLC
786-0 renal = tested on: 786-0 renal
COLO 205 colon = tested on: COLO 205 colon
DU-145 prostate = tested on: DU-145 prostate
K-562 leukemia = tested on: K-562 leukemia
MALME-3M melanoma = tested on: MALME-3M melanoma
MDA-MB-231 breast = tested on: MDA-MB-231 breast
RXF 393 renal = tested on: RXF 393 renal
SF-268 CNS = tested on: SF-268 CNS
SF-295 CNS = tested on: SF-295 CNS
SF-539 CNS = tested on: SF-539 CNS
UACC-257 melanoma = tested on: UACC-257 melanoma
M14 melanoma = tested on: M14 melanoma
HCT-15 colon = tested on: HCT-15 colon

Measured: growth

CCC(=O)N1C/C(=C/c2ccc(Br)cc2)C(=O)/C(=C/c2ccc(Br)cc2)C1
active: NCI-H23 lung -46.2% | NCI-H226 lung -62.8% | NCI-H322M lung -27.2% | HOP-62 NSCLC -67.4% | NCI-H460 lung -46.8% | NCI-H522 lung -79.6% | A549/ATCC NSCLC -27.2% | 786-0 renal -77.3% | COLO 205 colon -93.1% | DU-145 prostate -65.4% | K-562 leukemia 0.563% | MALME-3M melanoma -67.9% | MDA-MB-231 breast -46.7% | RXF 393 renal -92.7% | SF-268 CNS -38.5% | SF-295 CNS -34.7% | SF-539 CNS -81.2% | UACC-257 melanoma -46.1% | M14 melanoma -76.6% | HCT-15 colon -32.3%

CCCCC(CCCCCC(CCCC)NCc1ccc2c(c1)OCO2)NCc1ccc2c(c1)OCO2 (stereo not given)
active: NCI-H23 lung -98.5% | NCI-H226 lung -77.9% | NCI-H322M lung -91.6% | HOP-62 NSCLC -98.9% | NCI-H460 lung -98.4% | NCI-H522 lung -91.2% | A549/ATCC NSCLC -99.2% | 786-0 renal -100% | COLO 205 colon -97.5% | DU-145 prostate -100% | K-562 leukemia -72.3% | MALME-3M melanoma -69.3% | MDA-MB-231 breast -86% | RXF 393 renal -93.3% | SF-268 CNS -96.8% | SF-295 CNS -79.7% | SF-539 CNS -100% | UACC-257 melanoma -86.9% | M14 melanoma -100% | HCT-15 colon -88%

Cc1ccc(NC(=O)Nc2nc3ccccc3s2)cc1NC(=O)Nc1nc2ccccc2s1
inactive: NCI-H23 lung 89.5% | NCI-H226 lung 90% | NCI-H322M lung 97.6% | HOP-62 NSCLC 88.3% | NCI-H460 lung 88.5% | A549/ATCC NSCLC 42.5% | 786-0 renal 97.1% | COLO 205 colon 80.6% | DU-145 prostate 107% | K-562 leukemia 83.8% | MALME-3M melanoma 90.6% | MDA-MB-231 breast 82.4% | RXF 393 renal 94.7% | SF-268 CNS 91.5% | SF-295 CNS 101% | SF-539 CNS 74.6% | UACC-257 melanoma 10.5% | M14 melanoma 90.3% | HCT-15 colon 72.9%
active: NCI-H522 lung -33.8%

Cc1ccc(Nc2nnc(-c3cc(-c4ccncc4)n(-c4ccccc4)n3)s2)cc1
active: HCT-15 colon 9.74%
inactive: NCI-H23 lung 90.5% | NCI-H226 lung 86.2% | NCI-H322M lung 98.7% | HOP-62 NSCLC 114% | NCI-H460 lung 56.8% | NCI-H522 lung 84.5% | A549/ATCC NSCLC 60.5% | 786-0 renal 41.9% | COLO 205 colon 73.8% | DU-145 prostate 107% | K-562 leukemia 27% | MALME-3M melanoma 74.8% | MDA-MB-231 breast 18.9% | RXF 393 renal 57.5% | SF-268 CNS 113% | SF-295 CNS 21.9% | SF-539 CNS 91.6% | UACC-257 melanoma 110% | M14 melanoma 61.9%

CC/C(C)=C(\C)C(=O)O
inactive: NCI-H23 lung 101% | NCI-H226 lung 96.5% | NCI-H322M lung 89.5% | HOP-62 NSCLC 95% | NCI-H460 lung 105% | NCI-H522 lung 89.3% | A549/ATCC NSCLC 101% | 786-0 renal 98.5% | COLO 205 colon 104% | DU-145 prostate 104% | K-562 leukemia 100% | MALME-3M melanoma 99.7% | MDA-MB-231 breast 111% | RXF 393 renal 110% | SF-268 CNS 105% | SF-295 CNS 94.7% | SF-539 CNS 104% | UACC-257 melanoma 91.7% | M14 melanoma 104% | HCT-15 colon 107%

COc1ccc(-c2nn(-c3cccc(NC(=O)c4cc(C(F)(F)F)cc(C(F)(F)F)c4)c3)cc2-c2ccncc2)cc1Cl
inactive: NCI-H23 lung 81.1% | NCI-H226 lung 78.3% | NCI-H322M lung 73.1% | HOP-62 NSCLC 88.1% | NCI-H460 lung 62.3% | NCI-H522 lung 14.8% | A549/ATCC NSCLC 53.1% | 786-0 renal 81.2% | COLO 205 colon 90.7% | DU-145 prostate 83.7% | K-562 leukemia 31.3% | MALME-3M melanoma 42.5% | MDA-MB-231 breast 74% | RXF 393 renal 62.8% | SF-268 CNS 72.6% | SF-295 CNS 53.9% | SF-539 CNS 67.4% | UACC-257 melanoma 62% | M14 melanoma 64% | HCT-15 colon 73.7%

O=C1ON=[N+](c2ccc(Cc3ccc([N+]4=NOC(=O)C4CN4CCOCC4)cc3)cc2)C1CN1CCOCC1 (stereo not given)
inactive: NCI-H23 lung 62.1% | NCI-H226 lung 85.5% | NCI-H322M lung 82.5% | HOP-62 NSCLC 77% | NCI-H460 lung 82.9% | NCI-H522 lung 37% | A549/ATCC NSCLC 69.1% | 786-0 renal 74% | COLO 205 colon 99.9% | DU-145 prostate 101% | K-562 leukemia 26.4% | MALME-3M melanoma 65.6% | MDA-MB-231 breast 60.5% | RXF 393 renal 72.2% | SF-268 CNS 78.3% | SF-295 CNS 44.1% | SF-539 CNS 77.5% | UACC-257 melanoma 75.1% | M14 melanoma 69.5% | HCT-15 colon 78.6%

CCOC(=O)C(CSC(c1ccccc1)(c1ccccc1)c1ccccc1)NC(=O)C(CSC(c1ccccc1)(c1ccccc1)c1ccccc1)NC(c1ccccc1)(c1ccccc1)c1ccccc1 (stereo not given)
inactive: NCI-H23 lung 116% | NCI-H226 lung 93.5% | NCI-H322M lung 101% | HOP-62 NSCLC 101% | NCI-H460 lung 106% | NCI-H522 lung 99.4% | A549/ATCC NSCLC 95.1% | 786-0 renal 104% | COLO 205 colon 112% | DU-145 prostate 115% | K-562 leukemia 112% | MALME-3M melanoma 108% | MDA-MB-231 breast 108% | RXF 393 renal 97.4% | SF-268 CNS 110% | SF-295 CNS 86.7% | SF-539 CNS 112% | UACC-257 melanoma 88.8% | M14 melanoma 111% | HCT-15 colon 100%

COc1ccc(-c2nn(-c3cccc(NC(=O)c4ccc(Cl)c(Cl)c4)c3)cc2-c2ccncc2)cc1Cl
inactive: NCI-H23 lung 94.9% | NCI-H226 lung 83.5% | NCI-H322M lung 83.6% | HOP-62 NSCLC 94% | NCI-H460 lung 79.4% | NCI-H522 lung 33.3% | A549/ATCC NSCLC 70% | 786-0 renal 80% | COLO 205 colon 86.2% | DU-145 prostate 92.1% | K-562 leukemia 36.3% | MALME-3M melanoma 58.4% | MDA-MB-231 breast 78% | RXF 393 renal 65.9% | SF-268 CNS 89.8% | SF-295 CNS 65% | SF-539 CNS 72.2% | UACC-257 melanoma 86.9% | M14 melanoma 75.6% | HCT-15 colon 75.2%

Nc1c(C(=O)Nc2ccccc2)sc2nc3c(cc12)CCCC3
inactive: NCI-H23 lung 38% | NCI-H226 lung 52.8% | NCI-H322M lung 56.9% | HOP-62 NSCLC 49.9% | NCI-H460 lung 10.9% | NCI-H522 lung 29.7% | A549/ATCC NSCLC 21.7% | 786-0 renal 57% | DU-145 prostate 11.1% | K-562 leukemia 13.6% | MALME-3M melanoma 52% | MDA-MB-231 breast 56% | SF-268 CNS 54.7% | UACC-257 melanoma 59.2% | M14 melanoma 22.7% | HCT-15 colon 24.8%
active: COLO 205 colon 1.79% | RXF 393 renal -24.3% | SF-295 CNS 5.09% | SF-539 CNS -3.86%

Nc1c(C(=O)Nc2ccccc2)sc2nc3c(cc12)C(O)CCC3 (stereo not given)
inactive: NCI-H23 lung 37.1% | NCI-H226 lung 74% | NCI-H322M lung 46.1% | HOP-62 NSCLC 24.6% | NCI-H460 lung 11.8% | A549/ATCC NSCLC 29.3% | 786-0 renal 57.6% | K-562 leukemia 11.1% | MALME-3M melanoma 87.4% | MDA-MB-231 breast 32.8% | SF-268 CNS 46.4% | UACC-257 melanoma 71.1% | M14 melanoma 22.1% | HCT-15 colon 23.5%
active: NCI-H522 lung 7.09% | COLO 205 colon -8.22% | DU-145 prostate 5.47% | RXF 393 renal -6.4% | SF-295 CNS 8.61% | SF-539 CNS -5.31%

Nc1ccccc1NC(=O)CCCCC(=O)Nc1ccc2c(c1)/C(=C/c1ccc[nH]1)C(=O)N2
inactive: NCI-H23 lung 89.6% | NCI-H226 lung 52.2% | NCI-H322M lung 63.3% | HOP-62 NSCLC 83% | NCI-H460 lung 73.9% | NCI-H522 lung 37.5% | A549/ATCC NSCLC 92.9% | 786-0 renal 90.2% | COLO 205 colon 87.4% | DU-145 prostate 70.7% | K-562 leukemia 99.6% | MALME-3M melanoma 32.9% | MDA-MB-231 breast 93% | RXF 393 renal 62.9% | SF-268 CNS 71.9% | SF-295 CNS 98.4% | SF-539 CNS 53.1% | UACC-257 melanoma 97.9% | M14 melanoma 69.9% | HCT-15 colon 92.2%

COc1ccc2c(c1)O/C(=C\c1ncc([N+](=O)[O-])n1C)C2=O
active: NCI-H23 lung -7.25% | NCI-H226 lung -42.3% | NCI-H322M lung 2.34% | HOP-62 NSCLC -20% | NCI-H460 lung -30.6% | NCI-H522 lung -48.8% | A549/ATCC NSCLC -23.9% | 786-0 renal -13.4% | COLO 205 colon -49.2% | DU-145 prostate -19.2% | K-562 leukemia 1.57% | MALME-3M melanoma -65.6% | MDA-MB-231 breast -10.3% | RXF 393 renal -72% | SF-268 CNS -17.6% | SF-295 CNS -34.6% | SF-539 CNS -60.9% | UACC-257 melanoma -57% | M14 melanoma -54.6% | HCT-15 colon 2.5%

CCOC(=O)N1C/C(=C/c2ccc(F)cc2)C(=O)/C(=C/c2ccc(F)cc2)C1
active: NCI-H226 lung -18.7% | HOP-62 NSCLC -12.9% | NCI-H460 lung 3.07% | NCI-H522 lung -52.4% | 786-0 renal -58.7% | COLO 205 colon 2.88% | DU-145 prostate -6.4% | K-562 leukemia 3.36% | MALME-3M melanoma -36.8% | MDA-MB-231 breast -2.86% | RXF 393 renal -83.4% | SF-268 CNS -12% | SF-295 CNS -22% | SF-539 CNS 3.86% | UACC-257 melanoma -14.7% | M14 melanoma -69% | HCT-15 colon -63.4%
inactive: NCI-H23 lung 12.2% | NCI-H322M lung 53.9% | A549/ATCC NSCLC 22%
